Data published in article PMC4336329 (PLoS ONE, 2015).
Among all 310,000 compounds or so, about 14,000 (4.5%) showed an effect of 50% or more. Effects have a minus sign here. This is one part of a sample in which strong results are shown more often than they occur.

molecular target: human ether-à-go-go-related gene (hERG) potassium channel (human, UniProt Q12809); test: primary screen, population patch clamp on CHO cells stably expressing hERG; higher = less effect of the substance
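Further: peak tail current of the secondary pulse compared with the same well before compound.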

human ether-à-go-go-related gene (hERG) potassium channel, sequence (Q12809 whole entry, looked up): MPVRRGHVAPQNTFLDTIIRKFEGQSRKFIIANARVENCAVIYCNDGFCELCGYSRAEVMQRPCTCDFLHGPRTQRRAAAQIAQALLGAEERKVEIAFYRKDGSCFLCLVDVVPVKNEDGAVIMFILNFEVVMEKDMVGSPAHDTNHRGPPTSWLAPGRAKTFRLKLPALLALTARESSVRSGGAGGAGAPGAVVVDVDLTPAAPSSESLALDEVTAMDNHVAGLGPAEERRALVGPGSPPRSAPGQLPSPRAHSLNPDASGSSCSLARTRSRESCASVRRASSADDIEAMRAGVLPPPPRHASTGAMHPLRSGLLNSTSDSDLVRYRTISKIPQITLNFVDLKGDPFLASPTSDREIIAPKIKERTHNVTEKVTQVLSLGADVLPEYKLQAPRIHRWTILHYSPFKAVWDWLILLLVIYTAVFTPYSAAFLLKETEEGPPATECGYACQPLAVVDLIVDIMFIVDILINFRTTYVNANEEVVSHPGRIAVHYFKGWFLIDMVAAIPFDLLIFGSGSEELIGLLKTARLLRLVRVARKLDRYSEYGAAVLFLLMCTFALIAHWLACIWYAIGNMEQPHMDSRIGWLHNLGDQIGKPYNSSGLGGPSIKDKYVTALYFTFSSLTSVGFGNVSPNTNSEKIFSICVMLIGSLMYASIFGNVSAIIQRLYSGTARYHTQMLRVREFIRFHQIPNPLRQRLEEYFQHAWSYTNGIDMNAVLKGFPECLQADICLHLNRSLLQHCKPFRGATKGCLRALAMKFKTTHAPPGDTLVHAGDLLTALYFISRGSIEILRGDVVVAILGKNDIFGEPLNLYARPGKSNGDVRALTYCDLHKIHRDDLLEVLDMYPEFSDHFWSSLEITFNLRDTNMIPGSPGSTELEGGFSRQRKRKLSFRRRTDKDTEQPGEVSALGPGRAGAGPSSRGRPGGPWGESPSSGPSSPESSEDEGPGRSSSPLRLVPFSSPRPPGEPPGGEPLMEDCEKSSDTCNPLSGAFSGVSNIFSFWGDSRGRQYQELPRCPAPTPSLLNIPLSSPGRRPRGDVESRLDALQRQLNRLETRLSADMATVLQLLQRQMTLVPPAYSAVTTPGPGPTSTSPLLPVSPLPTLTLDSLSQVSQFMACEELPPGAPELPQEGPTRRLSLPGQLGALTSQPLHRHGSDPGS

Point of comparison: `C[C@]12C(=O)N(c3ccc(Cl)cc3)C(=O)N1[C@@H]1c3ccccc3OC[C@@H]1[C@H]2c1ccccc1`, “hERG current change (%, negative = inhibition) at 10uM” value 8.19%. Against it:
- Cc1ccc(S(=O)(=O)NCC(=O)NCCc2c[nH]c3ccccc23)cc1C — lower, 3.3%
- O=C(NCC1OCCCN1S(=O)(=O)c1cc(F)ccc1F)C(=O)NC1CCCCC1 (centres unmarked) — lower, -3.8%
- O=C(CN1CCC(C(=O)c2ccc3c(c2)OCCO3)CC1)Nc1ccccc1F — lower, -0.724%
- O=C(CN1CCOCC1)Nc1ccccc1Cl — lower, -8.73%
- O=C(CN1CCN(CC(=O)Nc2ccccc2F)CC1)Nc1ccc2c(c1)OCCO2 — lower, -71.2%
- Cl.O=C(CN1CCC(NC(=O)c2ccccc2F)CC1)Nc1ccc2c(c1)OCCO2 — lower, 6.04%
- O=C(CN1CCOCC1)Nc1ccc2c(c1)OCCO2.O=C(O)C(=O)O — higher, 15%
- O=C(CN1CCN(CC(=O)Nc2ccccc2Cl)CC1)Nc1ccc2c(c1)OCCO2 — lower, -68.7%
- COC(=O)N/N=C/c1ccccc1Cl — higher, 19.4%
- N#CC(c1cccc(C(F)(F)F)c1)(c1ncc(C(F)(F)F)cc1Cl)N1CCOCC1 (centres unmarked) — lower, 4.46%
- CN(CC1CCCCO1)C(=O)c1cc(COc2ccc(F)cc2Cl)on1 (centres unmarked) — lower, -87.1%
- CCCN(CC1CCCO1)C(=O)c1cc(COc2ccc(F)cc2F)on1 (centres unmarked) — lower, -15%
- COc1ccc(OCc2cc(C(=O)N(C)CC3CCCCO3)no2)c(Cl)c1 (centres unmarked) — lower, -17.4%
- CCN(Cc1ccncc1)C(=O)c1cc(COc2ccc(F)cc2Cl)on1 — lower, -44%
- COc1cc(Cl)ccc1OCc1cc(C(=O)N(C)CC2CCCCO2)no1 (centres unmarked) — lower, -18.7%
- O=C(c1cc(COc2ccc(F)cc2Cl)on1)N(Cc1ccncc1)CC1CCCO1 (centres unmarked) — lower, -60.7%
- CCC(C)N1CC23C=CC(O2)C(C(=O)OCc2ccccc2)C3C1=O (centres unmarked) — lower, 5.54%
- CC(C)c1ccc(NC(=O)COC(=O)c2cc(=O)[nH]c3ccccc23)cc1 — lower, -8.12%
- O=C(Cc1ccc(S(=O)(=O)N2CCOCC2)s1)NCCC(c1ccccc1)c1ccccc1 — lower, -54.8%
- O=C(Cc1ccc(S(=O)(=O)N2CCOCC2)s1)NCCOc1ccccc1 — lower, -8.35%
- CCCCCNC(=O)Cc1ccc(S(=O)(=O)N2CCOCC2)s1 — lower, -5.94%
- Cc1ccc[n+](CC(=O)Nc2ccc([N+](=O)[O-])cc2)c1.[Cl-] — higher, 10.9%
